Results from PubChem BioAssay (NCATS).
For part of these data: Potency and affinity values are given separately. Calls of active or inactive are those of the source. No rule for the calls is given here.

Assays:
[1] = Ebola virus entry assay, green fluorescence channel
[2] = Ebola virus entry assay, blue channel fluorescence
[3] = Ebola virus entry assay, ratio channel
[4] = Ebola virus entry assay, green channel fluorescence
[5] = Ebola virus entry assay, reporter ratio channel; Channel type: primary
[6] = Ebola virus entry assay, blue channel (ratio component)

Measured: efficacy
For efficacy in this document: 0% is about no effect.

COC(=O)c1cc(S(N)(=O)=O)ccc1OC
inactive: [1] -31.2% | [2] | [3] | [4] | [5] | [6]

NS(=O)(=O)c1cc2c(cc1Cl)CN(C1CCCCC1)C2=O
inactive: [1] 30.3% | [2] | [3] | [4] | [5] | [6]

NC(N)=NCCC[C@H](N)C(=O)O
inactive: [1] -16.3% | [2] | [3] | [4] | [5] | [6]

CCC(=O)Oc1ccc2c(c1)CC[C@@H]1[C@@H]2CC[C@@]2(C)[C@H]1C[C@@H](OC(=O)CC)[C@@H]2OC(=O)CC
inactive: [1] -23.4% | [2] | [3] | [4] | [5] | [6]

COC(=O)[C@@H](N)Cc1ccc(O)c(O)c1
inactive: [1] -12% | [2] | [3] | [4] | [5] | [6]

O=c1[nH]c(=O)n([C@H]2C[C@H](O)[C@@H](CO)O2)cc1C(F)(F)F
inactive: [1] 18.2% | [2] | [3] | [4] | [5] | [6]

CCO[C@H]1O[C@@H]2OC3(C)CC[C@H]4[C@H](C)CC[C@@H]([C@H]1C)[C@@]24OO3
inactive: [1] 19.2% | [2] | [3] | [4] | [5] | [6]

CCOC(=O)N1CCC(n2c(=O)[nH]c3cc(Cl)ccc32)CC1
inactive: [1] 43.9% | [2] | [3] | [4] | [5] | [6]
